Calls of active or inactive are those of the source. Unless noted, the rule behind the calls is not given here.
Tests used:
[1] = system: Wnt5a (protein binding on small-molecule microarray); experiment: Wnt5a binders on small-molecule microarray, primary screen, biophysical, 635/667 nm fluorescence (AID 1142); settings: 635 nm fluorescence, higher = more signal;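 note: fluorescence read at 667 nm with signal to noise per printed feature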
[2] = cell viability in Huh7 cells, primary screen, cytotoxicity control for HCV replication inhibitor project, CellTiter-Glo luminescence, basal, 48 h (AID 1143); settings: Huh7 HCV replicon, higher = more signal, called active from +8 up or from −8 down;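 note: Huh7 hepatoma cells carrying a hepatitis C replication reporter with no stimulus; test concentration not given here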
[3] = P. aeruginosa biofilm formation inhibitors, primary screen, PAO1 strain, BacTiter-Glo luminescence, LB-PBS (AID 1144); settings: 12 h, higher = more signal
[4] = CREB reporter modulators without forskolin, primary screen, cell-based, PC12, CRE-LacZ reporter, unstimulated (AID 1145); settings: no forskolin, luminescence, 4.5 h, higher = more signal, called active from +8 up or from −8 down
[5] = CREB reporter modulators under forskolin, primary screen, cell-based, PC12, CRE-LacZ reporter, forskolin-stimulated (AID 1146); settings: luminescence, 4.5 h, higher = more signal, called active from +8 up or from −8 down;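 note: PC12 cells with 6xCRE LacZ reporter stimulated by forskolin 10 µM; beta-galactosidase reporter signal reflecting CREB driven transcription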
[6] = biological target: Streptavidin (Streptomyces avidinii) (UniProt P22629); experiment: streptavidin binders on small-molecule microarray, primary screen, artefact control for SMM compound annotation, biophysical, 635/667 nm fluorescence (AID 1147); settings: streptavidin binding, higher = more signal;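 note: signal reflects streptavidin binding to arrayed compounds as a control protein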
[7] = small-molecule binders of probe aInhba, primary screen, biochemical, small-molecule microarray, 635/667 nm fluorescence (AID 1148); settings: higher = more signal;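 note: score merges 667nm spot fluorescence with signal-to-noise for antibody binding to printed compounds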
[8] = biological target: Torsin-1A (Homo sapiens) (UniProt O14656); experiment: torsin A binders from cell lysate, primary screen, small-molecule microarray, wild-type, 635/667 nm (AID 1149); settings: COS7 hTOR1A-WT lysate, 635 nm fluorescence, higher = more signal
[9] = biological target: Torsin-1A (Homo sapiens) (UniProt O14656); experiment: small-molecule binders of mutant TOR1A in lysate, primary screen, cell lysate, small-molecule microarray, COS7 lysate, 635/667 nm fluorescence (AID 1150); settings: COS7 hTOR1A mutant lysate, 635 nm fluorescence, higher = more signal;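 note: score pools 667 nm emission and signal to noise measuring lysate protein binding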
[10] = system: Sonic hedgehog protein (Shh); experiment: small-molecule binders of Shh protein, primary screen, biochemical, small-molecule microarray, 635/667 nm fluorescence (AID 1151); settings: small-molecule microarray binding, 635 nm fluorescence; higher = more signal;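 note: Shh protein binding to compounds spotted on small-molecule microarray slides; score combines spot fluorescence intensity with signal-to-noise across triplicate slides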
[11] = E. coli DRC41 culture turbidity changes, primary screen, E. coli filamentation inducer project, strain DRC41, OD650, 48 h (AID 1152);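 note: E. coli MC1000 strain DRC41 lacking acrAB efflux pump and sulA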; settings: E. coli DRC41 (acrAB sulA), higher = more signal, called active from +8 up or from −8 down
[12] = small-molecule binders of probe aLefty1, primary screen, biochemical, small-molecule microarray, 635/667 nm fluorescence (AID 1153); settings: higher = more signal;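 note: score merges spot fluorescence with signal-to-noise ratio from the scanned slide images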
[13] = PSAC antagonists in infected red cells, primary screen, cell-based, P. falciparum Indochina, OD700, 1 h (AID 1154); settings: P. falciparum Indochina infected RBC osmotic lysis, higher = more signal, called active from +8 up or from −8 down
[14] = PSAC antagonists in infected red cells, primary screen, cell-based, P. falciparum Indochina, OD700, 2 h (AID 1155);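 note: lysis reports solute entry through the parasite surface anion channel PSAC; channel blockers reduce lysis of infected cells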; settings: P. falciparum Indochina infected erythrocytes, osmotic lysis OD700; higher = more signal, called active from +8 up or from −8 down
[15] = osmotic lysis modulators in infected erythrocytes, primary screen, PSAC antagonist project, cell-based, P. falciparum Indochina, OD700, 3 h (AID 1156); settings: higher = more signal, called active from +8 up or from −8 down
[16] = PSAC antagonists in infected red cells, primary screen, cell-based, P. falciparum Indochina, OD700, 18 h (AID 1157); settings: P. falciparum Indochina infected erythrocytes, osmotic lysis OD700, 18 h; higher = more signal, called active from +8 up or from −8 down
[17] = modulators of S6 phosphorylation in cells, primary screen, cell-based, A549, cytoblot, luminescence, serum-stimulated (AID 1158); settings: A549 phospho-S6 cytoblot, 5 h, higher = more signal;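 note: serum-stimulated A549 lung adenocarcinoma cells; signal is phosphorylated S6 detected by cytoblot immunostaining with HRP secondary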
[18] = biological target: NADPH oxidase 2 (Homo sapiens) (UniProt P04839); experiment: NOX2-dependent H2O2 signal modulators, primary screen, NOX inhibitor project, cell-based, HEK293-NOX2, PMA-stimulated, Amplex Red fluorescence (AID 1159); settings: 45 min, higher = more signal, called active from +8 up or from −8 down; note: test concentration not given here
[19] = biological target: NADPH oxidase 4 (Homo sapiens) (UniProt Q9NPH5); experiment: NOX4-dependent H2O2 signal modulators, primary screen, NOX inhibitor project, cell-based, HEK293-NOX4, tetracycline-induced, Amplex Red fluorescence (AID 1160); settings: 45 min, higher = more signal, called active from +8 up or from −8 down
[20] = biological target: NADPH oxidase 5 (Homo sapiens) (UniProt Q96PH1); experiment: NOX5-dependent H2O2 signal modulators, primary screen, NOX inhibitor project, cell-based, HEK293-NOX5, Amplex Red fluorescence (AID 1161); settings: HEK293-NOX5, ionomycin, 45 min, higher = more signal
Sequence of NADPH oxidase 5 (Homo sapiens) (Q96PH1 whole entry, looked up): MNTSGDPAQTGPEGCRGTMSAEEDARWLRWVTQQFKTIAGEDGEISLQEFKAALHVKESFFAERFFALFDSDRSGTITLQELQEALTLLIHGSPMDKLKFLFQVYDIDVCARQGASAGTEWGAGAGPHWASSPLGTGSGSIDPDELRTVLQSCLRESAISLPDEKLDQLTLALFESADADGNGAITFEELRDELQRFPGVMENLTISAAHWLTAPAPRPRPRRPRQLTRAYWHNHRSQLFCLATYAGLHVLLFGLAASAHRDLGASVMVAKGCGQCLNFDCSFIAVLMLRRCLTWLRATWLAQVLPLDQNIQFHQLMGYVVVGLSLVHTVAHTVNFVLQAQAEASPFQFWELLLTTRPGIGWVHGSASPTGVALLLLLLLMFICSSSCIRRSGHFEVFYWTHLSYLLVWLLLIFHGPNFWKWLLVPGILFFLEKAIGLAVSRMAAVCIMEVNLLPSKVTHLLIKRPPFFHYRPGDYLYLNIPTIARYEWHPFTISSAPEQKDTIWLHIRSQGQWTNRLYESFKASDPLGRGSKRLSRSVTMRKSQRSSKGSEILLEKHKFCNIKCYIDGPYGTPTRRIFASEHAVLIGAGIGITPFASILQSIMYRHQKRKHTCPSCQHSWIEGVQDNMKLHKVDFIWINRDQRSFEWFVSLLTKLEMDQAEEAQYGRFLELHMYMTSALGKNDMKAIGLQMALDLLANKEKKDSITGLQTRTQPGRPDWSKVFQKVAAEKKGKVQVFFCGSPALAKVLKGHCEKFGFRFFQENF

Sequence of Torsin-1A (Homo sapiens) (O14656 whole entry, looked up): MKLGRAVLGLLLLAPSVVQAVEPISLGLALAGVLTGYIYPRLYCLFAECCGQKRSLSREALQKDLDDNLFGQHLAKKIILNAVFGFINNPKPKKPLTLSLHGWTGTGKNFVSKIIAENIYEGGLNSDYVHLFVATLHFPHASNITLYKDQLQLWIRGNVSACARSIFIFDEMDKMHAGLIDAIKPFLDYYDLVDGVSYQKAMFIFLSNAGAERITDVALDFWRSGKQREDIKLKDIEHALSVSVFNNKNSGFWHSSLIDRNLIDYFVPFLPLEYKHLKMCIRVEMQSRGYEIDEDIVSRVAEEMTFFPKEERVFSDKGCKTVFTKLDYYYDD
Sequence of NADPH oxidase 4 (Homo sapiens) (Q9NPH5 whole entry, looked up): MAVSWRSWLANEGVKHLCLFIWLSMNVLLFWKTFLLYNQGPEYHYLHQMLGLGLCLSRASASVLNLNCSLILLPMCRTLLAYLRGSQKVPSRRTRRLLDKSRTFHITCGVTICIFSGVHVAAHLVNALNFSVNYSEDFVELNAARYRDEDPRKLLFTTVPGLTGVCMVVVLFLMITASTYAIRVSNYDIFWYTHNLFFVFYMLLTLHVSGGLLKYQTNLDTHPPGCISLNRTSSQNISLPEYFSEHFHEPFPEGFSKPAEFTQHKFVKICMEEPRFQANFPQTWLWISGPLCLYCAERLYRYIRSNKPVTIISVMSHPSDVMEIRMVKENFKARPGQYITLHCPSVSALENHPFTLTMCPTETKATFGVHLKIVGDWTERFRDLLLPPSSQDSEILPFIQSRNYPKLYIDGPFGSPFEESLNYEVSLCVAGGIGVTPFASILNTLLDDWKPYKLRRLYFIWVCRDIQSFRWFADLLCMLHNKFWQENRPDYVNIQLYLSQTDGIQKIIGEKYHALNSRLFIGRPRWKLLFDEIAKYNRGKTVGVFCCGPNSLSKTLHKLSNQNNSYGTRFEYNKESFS
Sequence of NADPH oxidase 2 (Homo sapiens) (P04839 whole entry, looked up): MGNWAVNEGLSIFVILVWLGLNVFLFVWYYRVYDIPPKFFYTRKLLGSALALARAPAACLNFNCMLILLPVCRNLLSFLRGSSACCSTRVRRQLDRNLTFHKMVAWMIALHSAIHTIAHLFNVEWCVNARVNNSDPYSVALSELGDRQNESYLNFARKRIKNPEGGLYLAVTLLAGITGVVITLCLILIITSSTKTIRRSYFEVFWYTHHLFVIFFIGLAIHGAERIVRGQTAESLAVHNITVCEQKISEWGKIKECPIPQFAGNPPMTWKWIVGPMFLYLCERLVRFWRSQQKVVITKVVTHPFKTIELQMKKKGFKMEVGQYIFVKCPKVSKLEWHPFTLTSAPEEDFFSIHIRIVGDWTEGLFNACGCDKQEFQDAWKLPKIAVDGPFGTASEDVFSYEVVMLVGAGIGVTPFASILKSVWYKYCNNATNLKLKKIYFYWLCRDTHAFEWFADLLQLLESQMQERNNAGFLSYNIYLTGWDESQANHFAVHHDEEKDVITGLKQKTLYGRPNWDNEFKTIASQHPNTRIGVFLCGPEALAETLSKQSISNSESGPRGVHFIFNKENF
Sequence of Streptavidin (Streptomyces avidinii) (P22629 whole entry, looked up): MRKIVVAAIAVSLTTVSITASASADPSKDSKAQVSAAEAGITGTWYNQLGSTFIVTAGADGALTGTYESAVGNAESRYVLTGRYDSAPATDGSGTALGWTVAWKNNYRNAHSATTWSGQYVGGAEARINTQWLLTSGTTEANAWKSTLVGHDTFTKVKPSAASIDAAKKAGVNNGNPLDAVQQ

O=C(CS)NCCCCCCNC(=O)[C@@H]1C[C@@H]2C(=O)N[C@@H](Cc3ccccc3)C(=O)N2[C@@H]1c1cccc(OCCO)c1
composite z-score [1]: 0.879
z-score [2]: 0.0037 (inactive)
z-score [3]: -0.614 (inactive)
z-score [4]: -0.134 (inactive)
z-score [5]: -0.112 (inactive)
composite z-score [6]: 0.253
composite z-score [7]: -0.163
composite z-score [8]: 1.1
composite z-score [9]: 1.48
composite z-score [10]: 1.49
z-score [11]: -0.92 (inactive)
composite z-score [12]: -0.073
z-score [13]: 4.39 (inactive)
z-score [14]: 0.198 (inactive)
z-score [15]: 0.839 (inactive)
z-score [16]: 0.0799 (inactive)
z-score [17]: -0.775
z-score [18]: 1.75 (inactive)
z-score [19]: 0.728 (inactive)
z-score [20]: -0.131

COc1cc2c(cc1OC)CN(C(=O)[C@H]1[C@@H]3C(=O)O[C@@H](c4ccccc4)[C@@H](c4ccccc4)N3[C@@H](c3ccc(O)cc3)[C@]13C(=O)Nc1ccc(C#CCCO)cc13)CC2
composite z-score [1]: -0.0279
z-score [2]: -1.04 (inactive)
z-score [3]: -0.827 (inactive)
z-score [4]: 0.0653 (inactive)
z-score [5]: -0.163 (inactive)
composite z-score [6]: 0.491
composite z-score [7]: -0.0405
composite z-score [8]: 0.0143
composite z-score [9]: 0.618
composite z-score [10]: 0.0545
z-score [11]: 0.675 (inactive)
composite z-score [12]: -0.147
z-score [13]: 1.06 (inactive)
z-score [14]: 0.736 (inactive)
z-score [15]: 1.15 (inactive)
z-score [16]: 0.689 (inactive)
z-score [17]: 0.503
z-score [18]: 1.38 (inactive)
z-score [19]: -0.0637 (inactive)
z-score [20]: 1.08

C=CCC(OC(C)=O)[C@@H]1[C@@H](N(Cc2ccc(-c3ccccc3)cc2)C(=O)c2ccc(-c3ccccc3)cc2)c2cc(OCCCO)ccc2N1C(=O)Cc1ccc2ccccc2c1 (stereo not given in full)
composite z-score [1]: 0.102
z-score [2]: 0.315 (inactive)
z-score [3]: -0.0138 (inactive)
z-score [4]: 0.208 (inactive)
z-score [5]: 0.411 (inactive)
composite z-score [6]: 0.497
composite z-score [7]: 0.0051
composite z-score [8]: -0.395
composite z-score [9]: 0.42
composite z-score [10]: 0.523
z-score [11]: -0.706 (inactive)
composite z-score [12]: 0.155
z-score [13]: 0.05 (inactive)
z-score [14]: 0.129 (inactive)
z-score [15]: -0.472 (inactive)
z-score [16]: 0.408 (inactive)
z-score [17]: -0.309
z-score [18]: 0.795 (inactive)
z-score [19]: 1 (inactive)
z-score [20]: 0.532

CN(C)C(=O)[C@@]1(CCS(=O)(=O)c2ccccc2)COC(c2ccc(OCCCO)cc2)=N1
composite z-score [1]: 0.623
z-score [2]: -3.66 (inactive)
z-score [3]: -0.26 (inactive)
z-score [4]: -0.562 (inactive)
z-score [5]: -0.793 (inactive)
composite z-score [6]: 0.0248
composite z-score [7]: 0.0589
composite z-score [8]: 1.24
composite z-score [9]: 2.51
composite z-score [10]: -0.977
z-score [11]: 0.276 (inactive)
composite z-score [12]: 0.0244
z-score [13]: 25.6 (active)
z-score [14]: 8.3 (active)
z-score [15]: 1.69 (inactive)
z-score [16]: 1.26 (inactive)
z-score [17]: 0.313
z-score [18]: -2.71 (inactive)
z-score [19]: 0.265 (inactive)
z-score [20]: -0.621

CC1(C)[C@@H]2CC(C(O)C3C=CC4C(=O)N(c5ccccc5)C(=O)C4N3Nc3ccc([N+](=O)[O-])cc3)=C[C@H]1C2 (stereo not given in full)
composite z-score [1]: 0.909
z-score [2]: -1.2 (inactive)
z-score [3]: -0.88 (inactive)
z-score [4]: 0.323 (inactive)
z-score [5]: 0.617 (inactive)
composite z-score [6]: 1.18
composite z-score [7]: 0.0179
composite z-score [8]: 1.18
composite z-score [9]: 0.537
composite z-score [10]: 0.808
z-score [11]: -1.03 (inactive)
composite z-score [12]: 0.404
z-score [13]: 14.3 (active)
z-score [14]: 2.98 (inactive)
z-score [15]: 2.92 (inactive)
z-score [16]: 1.56 (inactive)
z-score [17]: -0.539
z-score [18]: -0.0932 (inactive)
z-score [19]: -1.02 (inactive)
z-score [20]: -2.02

C=CCN1C(=O)[C@]2(O[C@H](CCn3cc([C@H](O)c4ccccc4)nn3)[C@@H]([Si](C)(C)c3ccc(OC)cc3)[C@@H]2C)c2ccccc21
composite z-score [1]: -0.336
z-score [2]: -3.87 (inactive)
z-score [3]: -0.151 (inactive)
z-score [4]: 2.23 (inactive)
z-score [5]: -0.979 (inactive)
composite z-score [6]: -0.957
composite z-score [7]: -0.203
composite z-score [8]: -0.704
composite z-score [9]: -0.73
composite z-score [10]: 0.238
z-score [11]: -0.554 (inactive)
composite z-score [12]: -0.0099
z-score [13]: 4.6 (inactive)
z-score [14]: 1.02 (inactive)
z-score [15]: 0.914 (inactive)
z-score [16]: 0.843 (inactive)
z-score [17]: 0.256
z-score [18]: 0.952 (inactive)
z-score [19]: 0.055 (inactive)
z-score [20]: -0.251

C=C(CCCC)/C(=C/C[C@@H](OC(=O)c1ccncc1)c1ccc(OCCO)cc1)c1cc(C(=O)OC)ccc1OC
composite z-score [1]: -0.109
z-score [2]: -1.43 (inactive)
z-score [3]: -0.0194 (inactive)
z-score [4]: 2.32 (inactive)
z-score [5]: 1.99 (inactive)
composite z-score [6]: 0.378
composite z-score [7]: -0.128
composite z-score [8]: 0.0383
composite z-score [9]: 0.111
composite z-score [10]: 1.41
z-score [11]: 0.4 (inactive)
composite z-score [12]: -0.0984
z-score [13]: 17.3 (active)
z-score [14]: 3.18 (inactive)
z-score [15]: 1.85 (inactive)
z-score [16]: 0.969 (inactive)
z-score [17]: 0.377
z-score [18]: -1.61 (inactive)
z-score [19]: -0.665 (inactive)
z-score [20]: -1.9

CC[C@@H]1C=C(C(=O)O)[C@H](c2ccc(Br)cc2)N1S(=O)(=O)c1ccc(C)cc1
composite z-score [1]: -0.13
z-score [2]: -0.141 (inactive)
z-score [3]: 0.598 (inactive)
z-score [4]: 0.0798 (inactive)
z-score [5]: 0.472 (inactive)
composite z-score [6]: 0.791
composite z-score [7]: 0.222
composite z-score [8]: 0.297
composite z-score [9]: 0.233
composite z-score [10]: 0.248
z-score [11]: -0.467 (inactive)
composite z-score [12]: -0.0989
z-score [13]: 0.471 (inactive)
z-score [14]: 1.06 (inactive)
z-score [15]: -0.187 (inactive)
z-score [16]: 0.658 (inactive)
z-score [17]: -0.283
z-score [18]: 0.451 (inactive)
z-score [19]: -0.117 (inactive)
z-score [20]: 0.379

COC(=O)[C@@]1(Cc2ccc(OC)cc2)[C@H]2c3cc(C(=O)N4CCCC4)n(Cc4ccc(C)c(F)c4F)c3C[C@H]2CN1C(=O)c1ccccc1
composite z-score [1]: 0.634
z-score [2]: -2.92 (inactive)
z-score [3]: 0.605 (inactive)
z-score [4]: -1.15 (inactive)
z-score [5]: -0.572 (inactive)
composite z-score [6]: 1.81
composite z-score [7]: 0.289
composite z-score [8]: -0.429
composite z-score [9]: 0.839
composite z-score [10]: -0.746
z-score [11]: -0.548 (inactive)
composite z-score [12]: 0.378
z-score [13]: 3.76 (inactive)
z-score [14]: 0.233 (inactive)
z-score [15]: 0.894 (inactive)
z-score [16]: 1.08 (inactive)
z-score [17]: 0.105
z-score [18]: 0.705 (inactive)
z-score [19]: 1.23 (inactive)
z-score [20]: -3.41
